Source: PubChem (National Center for Advancing Translational Sciences (NCATS))
NS1 function inh: blocks influenza NS1 protein function | Potency, µM (series often up to 46.1 µM) | AID 2326 | actives 0.4% (n = 270,000); calls by dose curve; also: actives are rising curves; nearly all actives have a fitted effect of over 50% in size
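Compounds were scored for reversing the slow growth caused by influenza A NS1 in S. cerevisiae, measured by optical density at 600 nm. Assay medium contained 2% galactose at pH 6.0; NS1-free yeast of the same strain were the positive control.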
Shiga toxin inh: Shiga toxin inhibition. inhibition, % at 38.7 µM. actives 9.2% (n = 290,000). Vero cells, Shiga toxin protein synthesis inhibition reporter. AID 2315; in the data active = inhibition mostly above about 28%, no sharp cut-off; inactive = mostly below about 43%
CHX counter: counter-screen hit for Shiga toxin inhibitors, cycloheximide; cell reporter, cycloheximide protein synthesis inhibition counterscreen; max response, %; actives 12% (n = 300,000); AID 2314; in the data active = max response mostly above about 13%, no sharp cut-off; inactive = mostly below about 14%; also: read at 38.3 µM for the half of the compounds with a filed dose
Pf growth 48h: P. falciparum growth inhibition at 48 hours (one generation). Potency, µM (top dose mostly 28.7 µM), actives largely listed as inhibitors. P. falciparum luciferase growth in erythrocytes, 48 h. AID 504832. actives 5.9% (n = 310,000)
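Luciferase-expressing parasites in RBCs, 2% Hct / 0.1% parasitemia final; RPMI 1640 + 0.5% Albumax; 37 C, 5% CO2, one generation; luminescence read-out, lower signal = inhibition.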
Giardia FBPA inh: blocks Giardia fructose-bisphosphate aldolase activity | A8B2U2 | purified Giardia FBPA | Potency, µM (doses to about 59.6 µM), hits mostly inhibitors | actives 0.71% (n = 290,000) | AID 2451; also: nearly all actives have a fitted effect of over 55% in size
Target sequence (A8B2U2 whole entry, looked up): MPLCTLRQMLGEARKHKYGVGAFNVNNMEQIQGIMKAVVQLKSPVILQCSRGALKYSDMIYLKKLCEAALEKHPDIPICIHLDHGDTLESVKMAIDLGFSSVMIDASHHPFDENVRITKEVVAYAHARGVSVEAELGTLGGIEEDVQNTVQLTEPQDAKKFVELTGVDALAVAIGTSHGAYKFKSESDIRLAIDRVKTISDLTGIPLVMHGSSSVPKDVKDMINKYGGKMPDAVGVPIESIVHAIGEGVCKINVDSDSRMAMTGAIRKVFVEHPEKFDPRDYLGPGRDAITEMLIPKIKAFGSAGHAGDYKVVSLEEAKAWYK
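Giardia FBPA (40 nM reagent) was preincubated 10 min at RT with compound (up to 57.5 uM final), then substrate plus GAPDH/TPI/NAD/arsenate coupling system with diaphorase/resazurin was added; resorufin fluorescence (525/598 nm) was read after 20 min.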
Pf growth 96h: P. falciparum growth inhibition at 96 hours; actives 6.9% (n = 320,000); Potency, µM (titrated, usually from 28.7 µM), most hits filed as inhibitors; P. falciparum luciferase reporter growth, 96 h; AID 504834
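Compounds incubated with erythrocytes infected by luciferase-expressing P. falciparum (2% hematocrit, 0.05% parasitemia final) for 96 hours, 37 C in 5% CO2. Growth inhibition scored as decreased luciferase luminescence.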
Of the large screens only hits and unclear results are named; the others gave an inactive call. Rows were chosen to be rich in hits. Some 21% of all compounds tested hit in one or more screens of this group. Unless noted, calls follow the shape of the dose curve; as a rule, active = well fitted curve in the direction sought with a large enough effect; inconclusive = small, poorly fitted or top-dose-only effect, or another doubt; inactive = no such curve, though single readings can be large; an effect the other way counts as inactive or inconclusive.

O=C(CSCC(=O)Nc1ccccc1)N/N=C/c1c(O)ccc2ccccc12	Pf growth 48h 2.6µM, Pf growth 96h 1.9µM
Cc1cc(C)n(S(=O)(=O)c2ccccc2)n1	none
O=C(NCC(=O)N(c1cccc(F)c1)C(C(=O)NC1CCCC1)c1ccncc1)c1cccs1 (stereo not given)	Pf growth 96h inconclusive
C#CCOCCOCCOCCNc1nc(N2CCN(C(=O)CCCCCCCCCCNC(=O)Cn3cc(C[C@@H](C)O)nn3)CC2)nc(N2CCN(C(=O)CCCCCCCCCCNC(=O)[C@@H]([C@H](C)O)n3cc(C)nn3)CC2)n1	Pf growth 48h 0.074µM, Pf growth 96h 0.083µM (no result: NS1 function inh, Shiga toxin inh, CHX counter, Giardia FBPA inh)
CCN(CC(=O)Nc1cc(S(=O)(=O)N2CCCCC2)ccc1C)Cc1ccccc1	Pf growth 48h inconclusive, Pf growth 96h 11.7µM (no result: NS1 function inh, Shiga toxin inh, CHX counter, Giardia FBPA inh)
Cc1[nH]nc2c1C(c1ccccc1F)CC(=O)N2 (stereo not given)	NS1 function inh inconclusive, CHX counter 13
Cn1cc(CNCC2CCCO2)c(-c2ccc(Oc3ccccc3)cc2)n1 (stereo not given)	Pf growth 48h inconclusive
COc1cccc(C2=CC(c3ccc(N(C)C)cc3)n3ncnc3N2)c1 (stereo not given)	Pf growth 48h 10µM
COC(=O)c1ccc(CN2CCN(C(C)C)C(CCO)C2)cc1 (stereo not given)	Pf growth 96h inconclusive
O=C(COc1ccc(Br)cc1)NNC(=O)c1ccc(-n2cncn2)c([N+](=O)[O-])c1	none (no result: NS1 function inh, Shiga toxin inh, CHX counter, Giardia FBPA inh)
Cc1oc(-c2cccc(Cl)c2)nc1CS(=O)(=O)CC(=O)NC1CCCC1	Pf growth 96h inconclusive
O=c1c(Cl)c(Nc2cccc(Cl)c2)cnn1-c1nc2ccccc2s1	Shiga toxin inh 68.7, CHX counter 88.0
O=C(Nc1ccc(N2CCN(C(=O)c3cccs3)CC2)c(Cl)c1)c1cccnc1	Pf growth 48h inconclusive (no result: NS1 function inh)
CS(=O)(=O)NCc1ccc(C(=O)O)cc1	Pf growth 96h inconclusive (no result: NS1 function inh)
COc1nc(-c2ccccc2)ccc1-c1noc(-c2cccs2)n1	none (no result: Shiga toxin inh, CHX counter, Pf growth 48h, Giardia FBPA inh, Pf growth 96h)
CCCCCCCCNC(=O)/C(C#N)=C/c1ccccc1[N+](=O)[O-]	Pf growth 48h 13µM, Pf growth 96h inconclusive
COc1ccc(C(=O)Nc2ccc3c4c(cccc24)CC3)cc1	CHX counter 32
Cc1cc(C)c(S(=O)(=O)N2CCCCC2CCNC(=O)C(=O)NCCN2CCOCC2)c(C)c1 (stereo not given)	none (no result: NS1 function inh, Shiga toxin inh, CHX counter, Giardia FBPA inh)
Nc1cc(N)nc(SCCN2CCCCC2)n1	Pf growth 96h inconclusive
CC1CN(C(=O)c2ccc(NS(=O)(=O)c3cccc(Cl)c3)cc2)CC(C)O1 (stereo not given)	none
COCCCNC(=O)COc1ccc(Cl)c(C)c1	CHX counter 18
COc1ccc(C(=O)/C(C#N)=N/Nc2ccc([N+](=O)[O-])cc2)cc1	Pf growth 48h 13µM, Pf growth 96h inconclusive
Cc1cc(C(=O)COC(=O)c2ccncc2)c(C)n1Cc1ccco1	Shiga toxin inh 116, CHX counter 44 (no result: NS1 function inh)
COC(=O)C1=C(C)N(CCc2cc(OC)c(OC)c(OC)c2)C(=O)N[C@H]1c1ccc(Br)cc1	Pf growth 48h 13.1µM, Pf growth 96h 10.4µM
C/C(=N\Nc1ccc(Cl)cc1)c1c(O)cc(C)oc1=O	none (no result: NS1 function inh)
Cc1ccc(C2(C)NC(=O)N(CC(=O)Nc3nc(-c4ccccn4)cs3)C2=O)cc1 (stereo not given)	Pf growth 48h 2.3µM, Pf growth 96h 3.3µM (no result: NS1 function inh, Shiga toxin inh, CHX counter, Giardia FBPA inh)
Cc1ccc2sc(N(CCCN(C)C)C(=O)c3ccc(S(=O)(=O)N(C)Cc4ccccc4)cc3)nc2c1C	Pf growth 48h 10µM, Pf growth 96h 12µM (no result: NS1 function inh, Shiga toxin inh, CHX counter, Giardia FBPA inh)
NS(=O)(=O)c1ccc(CCNC(=O)c2ccccc2Cc2ccccc2)cc1	Pf growth 96h inconclusive (no result: Giardia FBPA inh)
COc1cccc2cc(-c3nc4ccccc4o3)c(=O)oc12	Shiga toxin inh 106, CHX counter 45, Pf growth 96h inconclusive (no result: NS1 function inh)
Cc1ccc(C=C2C(=O)c3ccccc3C2=O)o1	CHX counter 37, Pf growth 48h inconclusive, Pf growth 96h inconclusive
N#Cc1c(NC(=O)c2ccc(Cn3cc(Br)cn3)o2)sc2c1CCCCC2	CHX counter 39, Pf growth 96h inconclusive
COc1cc(/C=C(/C#N)c2nc3ccccc3c(=O)[nH]2)ccc1O	Pf growth 96h inconclusive
CCOC(=O)C1CCN(C(=O)C2CCN(S(=O)(=O)c3cc(Cl)ccc3OCC)CC2)CC1	none
CC(C)n1cnc2c(N(C)c3ccccc3)nc(N(CCN(C)C)Cc3ccccc3)nc21	Pf growth 48h 4.7µM, Pf growth 96h 0.93µM
CCOC(=O)C(C)Oc1ccc2c(-c3cccc([N+](=O)[O-])c3)cc(=O)oc2c1 (stereo not given)	none
C/C(Cl)=C/CSc1nn2c(=O)c3ccccc3nc2s1	Shiga toxin inh 62, CHX counter 41 (no result: Pf growth 48h)
O=C(NC1CCN(C(=O)N2c3ccccc3Sc3ccccc32)CC1)c1ccccc1Cl	Pf growth 48h inconclusive, Pf growth 96h inconclusive
COc1ccc(-c2nc3cnc(Nc4cccc(OC)c4)nc3n(C)c2=O)cc1	none (no result: NS1 function inh, Shiga toxin inh, CHX counter, Pf growth 48h, Pf growth 96h)
Cc1ccc2c(CN3CCN(CCO)CC3)cc(=O)oc2c1C	none (no result: Pf growth 96h)
COc1ccccc1-c1oc2ccccc2c(=O)c1O	none (no result: NS1 function inh, Shiga toxin inh, CHX counter, Pf growth 48h, Pf growth 96h)
Cc1ccc2c(c1)c(=O)c1c3n2CCN(C(=O)CCl)C3CC1 (stereo not given)	Giardia FBPA inh inconclusive, Pf growth 96h 5.2µM (no result: Pf growth 48h)
Fc1ccc(C(c2nnnn2C2CCCC2)N2CCN(Cc3ccccc3)CC2)cc1 (stereo not given)	Pf growth 48h 9.28µM (no result: Pf growth 96h)
CC1=NC(=O)C(N=Nc2ccccc2C(=O)O)N1c1ccccc1 (stereo not given)	Pf growth 96h 4.7µM
O=C(Nc1nnc(-c2ccc3c(c2)CCCC3)o1)c1c(F)cccc1F	Shiga toxin inh 76 (no result: NS1 function inh)
O=[N+]([O-])c1cccc(-c2csc(CS(=O)(=O)Cc3ccco3)n2)c1	CHX counter 15.9
O=C(COc1ncnc2sccc12)Nc1cccc(S(=O)(=O)N2CCOCC2)c1	Pf growth 48h inconclusive (no result: NS1 function inh, Shiga toxin inh, CHX counter, Giardia FBPA inh)
CCn1cc([N+](=O)[O-])c(C(=O)N2N=C(c3ccc(OC)cc3OC)CC2c2ccccc2O)n1 (stereo not given)	Pf growth 48h inconclusive, Pf growth 96h 10µM
CCN(Cc1ccccc1)C(c1cccs1)c1nnnn1C1CCCCC1 (stereo not given)	Pf growth 48h 9.3µM
COc1ccccc1C1OC2=C(Nc3ccc([N+](=O)[O-])cc3N2)C1=O (stereo not given)	Pf growth 48h inconclusive, Pf growth 96h inconclusive
Nc1nc2ccccc2n1C(=O)c1ccccc1	none
CO/N=C(\C(=O)N[C@@H]1C(=O)N2C(C(=O)O)=C(COC(C)=O)CS[C@H]12)c1csc(N)n1	Giardia FBPA inh inconclusive (no result: NS1 function inh, Pf growth 48h, Pf growth 96h)
O=C(NN=C1CCCCCCC1)c1ccccn1	CHX counter 23, Giardia FBPA inh inconclusive
CCc1ccc(Nc2nc(N)nc(CSc3nc4ccccc4s3)n2)cc1	Shiga toxin inh 49
